Experimental data from ChEMBL document CHEMBL1961873, “Compounds: GSK PKIS; Assays: Nanosyn kinase panel” (2012).

Legend:
[1] = molecular target: Serine/threonine-protein kinase PAK 6 (Homo sapiens) (UniProt Q9NQU5); conditions: at 1 µM;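 note: values are mean percent inhibition of PAK6 kinase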
[2] = system: Tyrosine-protein kinase ABL1 (Homo sapiens), P00519 [E255K]; conditions: at 0.1 µM
[3] = system: Tyrosine-protein kinase ABL1 (Homo sapiens), P00519 [E255K]; conditions: at 1 µM
[4] = system: Tyrosine-protein kinase ABL1 (Homo sapiens), P00519 [H396P]; conditions: at 0.1 µM
[5] = system: Tyrosine-protein kinase ABL1 (Homo sapiens), P00519 [H396P]; conditions: at 1 µM
[6] = system: Tyrosine-protein kinase ABL1 (Homo sapiens), P00519 [M351T]; conditions: at 0.1 µM
[7] = system: Tyrosine-protein kinase ABL1 (Homo sapiens), P00519 [M351T]; conditions: at 1 µM
[8] = system: Tyrosine-protein kinase ABL1 (Homo sapiens), P00519 [Q252H]; conditions: at 0.1 µM
[9] = system: Tyrosine-protein kinase ABL1 (Homo sapiens), P00519 [Q252H]; conditions: at 1 µM
[10] = system: Tyrosine-protein kinase ABL1 (Homo sapiens), P00519 [T315I]; conditions: at 0.1 µM

Chain of Serine/threonine-protein kinase PAK 6 (Homo sapiens) (Q9NQU5 whole entry, looked up): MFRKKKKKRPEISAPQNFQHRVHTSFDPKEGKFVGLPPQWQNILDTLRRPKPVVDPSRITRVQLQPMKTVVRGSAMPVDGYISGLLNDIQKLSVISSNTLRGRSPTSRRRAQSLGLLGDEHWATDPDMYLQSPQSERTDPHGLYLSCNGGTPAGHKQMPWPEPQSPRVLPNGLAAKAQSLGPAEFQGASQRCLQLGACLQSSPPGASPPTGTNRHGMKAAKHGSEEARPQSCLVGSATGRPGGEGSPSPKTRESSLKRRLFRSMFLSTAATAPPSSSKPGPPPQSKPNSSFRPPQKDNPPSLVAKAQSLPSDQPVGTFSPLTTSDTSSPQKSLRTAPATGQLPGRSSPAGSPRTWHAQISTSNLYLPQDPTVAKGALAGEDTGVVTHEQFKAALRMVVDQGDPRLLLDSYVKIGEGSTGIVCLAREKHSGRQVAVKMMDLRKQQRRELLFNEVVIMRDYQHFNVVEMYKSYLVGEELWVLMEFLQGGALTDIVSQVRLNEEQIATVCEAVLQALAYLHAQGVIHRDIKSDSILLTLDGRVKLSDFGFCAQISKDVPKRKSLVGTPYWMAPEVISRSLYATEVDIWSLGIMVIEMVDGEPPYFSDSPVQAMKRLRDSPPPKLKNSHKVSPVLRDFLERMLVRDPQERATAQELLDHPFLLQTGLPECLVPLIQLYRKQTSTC

Row | Structure (SMILES) | inhibition [1] | inhibition [2] | inhibition [3] | inhibition [4] | inhibition [5] | inhibition [6] | inhibition [7] | inhibition [8] | inhibition [9] | inhibition [10]
1 | CN1CCN(CCCNc2nc3ccc(Oc4ccc(NC(=O)Nc5cc(C(F)(F)F)ccc5F)cc4)cc3[nH]2)CC1 | -3.76% | 0.07% | 4.6% | 0.89% | 15% | 14.3% | 45.5% | 12.8% | 48.1% | 16.6%
2 | NC(=O)c1cc(-c2ccc(F)cc2)cc(-c2ccncc2)c1N | -7.94% | 3.29% | 4.43% | 3.43% | 5.86% | 2.81% | 2.85% | 4.84% | 5.67% | 3.32%
3 | O=C(Nc1n[nH]c2cc(-c3ccccc3)ccc12)C1CC1 | -4.61% | 10.5% | 46.5% | 20.2% | 67.5% | 19.3% | 68.6% | 14% | 48.4% | 36.3%
4 | COc1ccc(-c2ccc3c(NC(=O)C4CC4)n[nH]c3n2)cc1 | -4.51% | 0.71% | 9.06% | 3.91% | 28% | 1.26% | 27.1% | 0.06% | 13.6% | 2.42%
5 | Fc1ccc(-c2ncn(C3CCNCC3)c2-c2ccnc(Oc3ccc(Oc4ccccc4)cc3)n2)cc1 | -1.92% | 1.84% | 2.14% | 2.93% | 3.2% | -0.2% | 0.05% | 1.63% | 2.88% | 0.61%
6 | CN(C)CCOc1ccc(-c2cc(-c3ccc4c(c3)CCC4=NO)c(-c3ccncc3)o2)cc1 | 1.93% | -1.95% | 7.95% | 1.96% | 20.9% | 3.15% | 19.9% | 4.54% | 34.5% | 1.35%
7 | CN(c1ccc(NC(=O)Nc2c(Cl)cccc2Cl)cc1)c1ccnc(Nc2cccc(CS(C)(=O)=O)c2)n1 | 0.99% | 8.03% | 35.9% | 30% | 69.3% | 46.9% | 81.9% | 39.3% | 72.3% | 41.6%
8 | CCS(=O)(=O)c1ccc(OC)c(Nc2ncc(-c3ccccc3Cl)o2)c1 | 0.05% | 2.3% | 16.3% | 5.27% | 23.2% | 5.47% | 22% | 5.67% | 26.3% | 3.23%
9 | Nc1nccc(-c2c(-c3ccc(F)cc3)ncn2C2CCC(O)CC2)n1 (stereo not given) | -1.54% | 2.5% | 16.9% | 3.86% | 33.6% | 7.44% | 36.6% | 5.19% | 33.9% | 6.26%
10 | CCC(=O)Nc1ccc(C)c(-c2ccc(C(=O)NCC3CC3)cc2)c1 | -9.47% | 2.13% | 2.73% | 3.96% | 4.29% | 2.37% | 1.29% | 3.29% | 4.63% | 2.76%
11 | Fc1ccc(-c2c(-c3ccncc3)nc3n2CCS3)cc1 | -5.03% | 1.44% | 4.74% | 2.06% | 3.54% | -0.24% | 5.03% | 1.69% | 4.11% | 0.05%
12 | NS(=O)(=O)c1ccc(N/N=C2\C(=O)Nc3ccc(-c4cnco4)cc32)cc1 | -6.6% | 1.82% | 7.02% | 3.45% | 15.5% | 0.98% | 17.7% | 3.05% | 13.3% | 0.71%
13 | COc1cc(Nc2ncc3c(C)nc(-c4cccc(Oc5ccccc5)c4)n3n2)cc(OC)c1OC | -0.38% | 2.03% | 1.82% | 2.82% | 1.6% | 2.89% | 1.5% | 3.94% | 0.97% | 0.51%
14 | NC(=O)c1ccc(Oc2nccc(-c3c(-c4ccc(F)cc4)ncn3C3CCNCC3)n2)cc1 | -4.13% | 2.12% | 3.91% | 5.26% | 5.53% | -1.3% | -0.09% | 2.63% | 7.69% | 3.03%
15 | CN(C)CCCNc1nccc(-c2c(-c3ccc(F)cc3)nn3cc(C(F)(F)F)ccc23)n1 | -4.04% | 1.96% | 5.43% | 4.54% | 4% | 4.09% | 3.29% | 3.28% | 5.19% | 1.28%
16 | COc1cc2ncn(-c3cc(OCc4cccs4)c(C(N)=O)s3)c2cc1OC | 11% | 2.64% | 29.8% | 10.9% | 51.6% | 7.47% | 50.4% | 8.78% | 46.3% | 12.2%
17 | CCS(=O)(=O)c1ccc(OC)c(Nc2ncc(-c3cccc(-c4ccccc4F)c3)o2)c1 | 1.97% | 40.6% | 84.4% | 34.5% | 82% | 44.6% | 86.9% | 37.9% | 84.6% | 1.82%

Row | Structure (SMILES) | inhibition [1] | inhibition [2] | inhibition [3] | inhibition [4] | inhibition [5] | inhibition [6] | inhibition [7] | inhibition [8] | inhibition [9] | inhibition [10]
18 | COc1cccc(-n2cnc3c(N/N=C/c4ccncc4)ncnc32)c1 | 3.44% | 30.8% | 80.2% | 47.1% | 87.1% | 44.7% | 88.1% | 40.1% | 84.2% | 1.94%
19 | CCc1cccc(CC)c1/C=C/c1cncc(C(=O)NC)c1 | 11.5% | 3.61% | 17.5% | 7.45% | 37.4% | 7.15% | 32.1% | 3.16% | 12.1% | 2.72%
20 | O=C(Nc1ccc(Oc2ccc3[nH]c(NC(=O)c4ccccc4)nc3c2)cc1)Nc1cc(C(F)(F)F)ccc1F | 3.44% | 3.28% | 27% | 17% | 71% | 44.6% | 79.8% | 38.4% | 74.6% | 36.6%
21 | CS(=O)(=O)CCNCc1ccc(-c2ccc3ncnc(Nc4ccc(OCc5ccccc5)c(Br)c4)c3c2)o1 | -7.5% | 1.35% | 2.28% | 4.48% | 4.61% | 0.99% | 2.04% | 3.94% | 4.09% | 1.53%
22 | c1ccc(-c2n[nH]cc2-c2ccnc(-c3ccc(OCCN4CCOCC4)cc3)c2)nc1 | 3.66% | 9.49% | 47.8% | 19.5% | 70.9% | 22.1% | 69.1% | 11.9% | 51.8% | 1.78%
23 | Cc1ccc(C(=O)NC2CCC2)cc1-c1ccc(C(=O)NCC2CC2)cc1 | -6.65% | 1.89% | 1.67% | 1.26% | 0.31% | -0.23% | -0.39% | 0.6% | 1.97% | 0.82%
24 | O=C(Nc1n[nH]c2nc(-c3ccc(O)cc3)c(Br)cc12)C1CC1 | 8.5% | 21% | 66.4% | 38.5% | 81% | 37.4% | 81% | 37.5% | 82.4% | 43.5%
25 | COc1ccc2cc(-c3c(-c4ccncc4)nc(-c4ccc([S+](C)[O-])cc4C)n3C)ccc2c1 (stereo not given) | 1.24% | -1.36% | 5.96% | 2.45% | 17.6% | 2.12% | 19.8% | 2.32% | 18% | 9.26%
26 | Fc1ccc(-c2ncn(C3CCNCC3)c2-c2ccnc(Oc3ccc(F)c(F)c3)n2)cc1 | -4.15% | 1.96% | 1.25% | 4% | 3.19% | -0.04% | -0.02% | 2.26% | 2.39% | 0.22%
27 | O=C1NC(=O)C(c2cccc(Cl)c2)=C1Nc1ccc(Cl)c(C(=O)O)c1 | -4.4% | 1.78% | 3.24% | 2.08% | 6.18% | 2.29% | 5.05% | 2.43% | 4.98% | 1.3%
28 | COc1ccc(C2=C(N3CCc4ccccc43)C(=O)NC2=O)cc1 | -1.91% | 3.46% | 3.94% | 3.85% | 5.26% | -0.47% | 7.03% | 4.56% | 6.15% | 3.54%
29 | CCc1nccc2c1nc(-c1nonc1N)n2CC | -8.78% | -0.36% | 0.91% | 1.08% | 1.44% | -0.68% | 3.2% | 0.51% | 3.64% | -0.7%
30 | FC(F)(F)c1cccc(Nc2nccc(-c3cnn4nc(-c5ccccc5)ccc34)n2)c1 | -5.84% | 0.92% | 2.38% | -0.38% | 4.75% | -1.63% | 2.9% | 1.86% | 5.75% | -0.65%
31 | COc1cc(Nc2ncc3c(C)nc(-c4cccc(C(F)(F)F)c4)n3n2)cc(OC)c1OC | 11.2% | 2.21% | 7.54% | 5.06% | 12.7% | 1.36% | 10.8% | 4.02% | 13.4% | 3.13%
32 | Cc1ccc(NC(=O)c2ccoc2)cc1-c1ccc(C(=O)NCC2CC2)cc1 | -2.77% | 1.13% | -0.37% | 3.08% | 2.07% | 0.71% | 1.82% | 2.29% | 0.64% | 2.05%
33 | CNC(=O)c1cncc(/C=C/c2c(C)cccc2C)c1 | 2.54% | 8.21% | 50.1% | 17.2% | 61.5% | 16.9% | 63.8% | 14.5% | 60.2% | 1.83%
34 | COc1cc(C)c(N(C)C(=O)CN(C)C)cc1Nc1nc(Nc2cccc(F)c2C(N)=O)c2cc[nH]c2n1 | -3.09% | -1.15% | 1.77% | 1.11% | -0.41% | 0.41% | -0.05% | 0.29% | 0.09% | 0.48%
